Compounds without any hit were thinned out: in the full panel of roughly 83,000, 20% have a hit.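 Note: values are percent growth. 100 is the growth of untreated cells, values between 100 and 0 indicate rising inhibition; between -100 and 0 indicates cell death.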 Unmarked numbers belong to inactive results. Activity calls are given as the source filed them. The calls were made as follows: active = growth percent below 10; inactive = the rest.
What was measured:
Assay in all cases: NCI-60 one-dose screen, 48 h (100 = growth as untreated, 0 = no growth, -100 = all killed)
Details in all cases: 10 µM unless noted
NCI-H23 lung = tested on: NCI-H23 lung
NCI-H226 lung = tested on: NCI-H226 lung
NCI-H322M lung = tested on: NCI-H322M lung
HOP-62 NSCLC = tested on: HOP-62 NSCLC
NCI-H460 lung = tested on: NCI-H460 lung
HOP-92 NSCLC = tested on: HOP-92 NSCLC
NCI-H522 lung = tested on: NCI-H522 lung
A549/ATCC NSCLC = tested on: A549/ATCC NSCLC
786-0 renal = tested on: 786-0 renal
COLO 205 colon = tested on: COLO 205 colon
DU-145 prostate = tested on: DU-145 prostate
K-562 leukemia = tested on: K-562 leukemia
MALME-3M melanoma = tested on: MALME-3M melanoma
MDA-MB-231 breast = tested on: MDA-MB-231 breast
RXF 393 renal = tested on: RXF 393 renal
SF-268 CNS = tested on: SF-268 CNS
SF-295 CNS = tested on: SF-295 CNS
SF-539 CNS = tested on: SF-539 CNS
UACC-257 melanoma = tested on: UACC-257 melanoma
M14 melanoma = tested on: M14 melanoma

Question: Which results are given for `C/C(=N\Nc1ccc(C(=O)O)cc1)c1cnn(-c2cc(=O)[nH]c3ccc(C)cc23)c1C`?
Answer: growth (NCI-H23 lung): 106%; growth (NCI-H226 lung): 90.1%; growth (NCI-H322M lung): 98.2%; growth (HOP-62 NSCLC): 93.1%; growth (NCI-H460 lung): 109%; growth (HOP-92 NSCLC): 6.13% (active); growth (NCI-H522 lung): 89.4%; growth (A549/ATCC NSCLC): 104%; growth (786-0 renal): 93.2%; growth (COLO 205 colon): 118%; growth (DU-145 prostate): 107%; growth (K-562 leukemia): 101%; growth (MALME-3M melanoma): 83.3%; growth (MDA-MB-231 breast): 91.1%; growth (RXF 393 renal): 93.7%; growth (SF-268 CNS): 97.2%; growth (SF-295 CNS): 95.5%; growth (SF-539 CNS): 101%; growth (UACC-257 melanoma): 106%; growth (M14 melanoma): 96.3%

Question: How did the growth (NCI-H23 lung) turn out when `CCOC(=O)/C(F)=C/C1CC1CCc1ccc(OCC)cc1` (stereo not given) was run?
Answer: 87.3%

Question: And the growth (NCI-H226 lung)?
Answer: 86.8%

Question: What about the growth (NCI-H322M lung) of the same molecule?
Answer: 82.5%

Question: And the growth (HOP-62 NSCLC)?
Answer: 124%

Question: And the growth (NCI-H460 lung)?
Answer: 59.2%

Question: And the growth (HOP-92 NSCLC)?
Answer: 91.7%

Question: What about the growth (NCI-H522 lung) of the same molecule?
Answer: 97.5%

Question: What about the growth (A549/ATCC NSCLC) of the same molecule?
Answer: 50.5%

Question: And the growth (786-0 renal)?
Answer: 105%

Question: What about the growth (COLO 205 colon) of the same molecule?
Answer: 41.8%

Question: What about the growth (DU-145 prostate) of the same molecule?
Answer: 50.5%

Question: And the growth (K-562 leukemia)?
Answer: 98.3%

Question: And the growth (MALME-3M melanoma)?
Answer: 89.9%

Question: And the growth (MDA-MB-231 breast)?
Answer: 97.4%

Question: What about the growth (RXF 393 renal) of the same molecule?
Answer: 96.2%

Question: And the growth (SF-268 CNS)?
Answer: 90.5%

Question: And the growth (SF-295 CNS)?
Answer: 91.1%

Question: And the growth (SF-539 CNS)?
Answer: 93%

Question: And the growth (UACC-257 melanoma)?
Answer: 105%

Question: And the growth (M14 melanoma)?
Answer: 105%

Question: What does the source list for `COc1cc(/C=C/C(=O)c2cnn(-c3cc(=O)[nH]c4ccc(C)cc34)c2C)cc(OC)c1OC`?
Answer: growth (NCI-H23 lung): -45% (active); growth (NCI-H226 lung): -17.8% (active); growth (NCI-H322M lung): 9.59% (active); growth (HOP-62 NSCLC): 2.27% (active); growth (NCI-H460 lung): 8.08% (active); growth (HOP-92 NSCLC): 50.6%; growth (NCI-H522 lung): -87.1% (active); growth (A549/ATCC NSCLC): 6.23% (active); growth (786-0 renal): -27% (active); growth (COLO 205 colon): -91.6% (active); growth (DU-145 prostate): -54.6% (active); growth (K-562 leukemia): 0.896% (active); growth (MALME-3M melanoma): -19.5% (active); growth (MDA-MB-231 breast): -2.3% (active); growth (RXF 393 renal): -76.9% (active); growth (SF-268 CNS): 6.69% (active); growth (SF-295 CNS): 12.7%; growth (SF-539 CNS): -29% (active); growth (UACC-257 melanoma): 5.74% (active); growth (M14 melanoma): -51.2% (active)

Question: What does the source list for `N#C/C(=C1/C(=O)Nc2ccccc21)c1nnc(NC(=O)c2ccc(-n3c(=O)[nH]c4ccccc4c3=O)cc2)s1`?
Answer: growth (NCI-H23 lung): 30.4%; growth (NCI-H226 lung): 34.4%; growth (NCI-H322M lung): 53.6%; growth (HOP-62 NSCLC): 53.7%; growth (NCI-H460 lung): 6.96% (active); growth (HOP-92 NSCLC): 56%; growth (NCI-H522 lung): 14.3%; growth (A549/ATCC NSCLC): 49.8%; growth (786-0 renal): 66.1%; growth (COLO 205 colon): -0.152% (active); growth (DU-145 prostate): 37.4%; growth (K-562 leukemia): 15.9%; growth (MALME-3M melanoma): 26.9%; growth (MDA-MB-231 breast): 4.04% (active); growth (RXF 393 renal): 53.4%; growth (SF-268 CNS): 65.4%; growth (SF-295 CNS): 74.5%; growth (SF-539 CNS): 36.4%; growth (UACC-257 melanoma): 47.9%; growth (M14 melanoma): 58.2%

Question: For `N#CC1=C(c2ccco2)Nc2c(c(-c3ccccc3)nn2-c2ccccc2)C12C(=O)Nc1ccc(Cl)cc12` (stereo not given), which growth (NCI-H23 lung) is on record?
Answer: 45.6%

Question: What about the growth (NCI-H226 lung) of the same molecule?
Answer: -9.04% (active)

Question: And the growth (NCI-H322M lung)?
Answer: 50.7%

Question: And the growth (HOP-62 NSCLC)?
Answer: -47.9% (active)

Question: And the growth (NCI-H460 lung)?
Answer: 0.156% (active)

Question: What about the growth (HOP-92 NSCLC) of the same molecule?
Answer: -0.851% (active)

Question: What about the growth (NCI-H522 lung) of the same molecule?
Answer: 0.0636% (active)

Question: And the growth (A549/ATCC NSCLC)?
Answer: -37.1% (active)

Question: What about the growth (786-0 renal) of the same molecule?
Answer: -14.5% (active)

Question: What about the growth (COLO 205 colon) of the same molecule?
Answer: 79.6%

Question: And the growth (DU-145 prostate)?
Answer: 42.3%

Question: What about the growth (K-562 leukemia) of the same molecule?
Answer: 9.86% (active)

Question: And the growth (MALME-3M melanoma)?
Answer: 22.3%

Question: And the growth (MDA-MB-231 breast)?
Answer: -4.25% (active)

Question: What about the growth (RXF 393 renal) of the same molecule?
Answer: 57.9%

Question: What about the growth (SF-268 CNS) of the same molecule?
Answer: 11%

Question: And the growth (SF-295 CNS)?
Answer: 6.91% (active)

Question: And the growth (SF-539 CNS)?
Answer: -30.3% (active)

Question: What about the growth (UACC-257 melanoma) of the same molecule?
Answer: 56.4%

Question: What about the growth (M14 melanoma) of the same molecule?
Answer: 22.4%

Question: Which results are given for `C=CCSc1nnc(-c2c(C)nc3sccn23)o1`?
Answer: growth (NCI-H23 lung): 88.7%; growth (NCI-H226 lung): 76.1%; growth (NCI-H322M lung): 84.9%; growth (HOP-62 NSCLC): 106%; growth (NCI-H460 lung): 95.8%; growth (HOP-92 NSCLC): 72.4%; growth (NCI-H522 lung): 89%; growth (A549/ATCC NSCLC): 92.7%; growth (786-0 renal): 89.8%; growth (COLO 205 colon): 107%; growth (DU-145 prostate): 110%; growth (K-562 leukemia): 98.3%; growth (MALME-3M melanoma): 109%; growth (MDA-MB-231 breast): 92.6%; growth (RXF 393 renal): 99.9%; growth (SF-268 CNS): 110%; growth (SF-295 CNS): 89.2%; growth (SF-539 CNS): 90.4%; growth (UACC-257 melanoma): 86.9%; growth (M14 melanoma): 92.5%

Question: Which results are given for `COc1cc(CNC(=O)C[C@H](C)CCC=C(C)C)ccc1OCc1cn(-c2ccc(Cl)cc2Cl)nn1`?
Answer: growth (NCI-H23 lung): 56.6%; growth (NCI-H226 lung): 66.4%; growth (NCI-H322M lung): 95.2%; growth (HOP-62 NSCLC): 11.3%; growth (NCI-H460 lung): 75.1%; growth (HOP-92 NSCLC): -3.27% (active); growth (NCI-H522 lung): 55.4%; growth (A549/ATCC NSCLC): 59.4%; growth (786-0 renal): 38.9%; growth (COLO 205 colon): 105%; growth (DU-145 prostate): 90.5%; growth (K-562 leukemia): 81.4%; growth (MALME-3M melanoma): 79.3%; growth (MDA-MB-231 breast): 59.7%; growth (RXF 393 renal): 14.1%; growth (SF-268 CNS): 52.3%; growth (SF-295 CNS): 41.8%; growth (SF-539 CNS): 66.9%; growth (UACC-257 melanoma): 92%; growth (M14 melanoma): 102%
